A short description of assay [1]: BET inhibitor-based combinations targeting novel dependencies in MECOM-rearranged (r) AML: MV-4-11 cell line (AID 2202233). Also: nearly all actives have a fitted effect of over 45% in size. As to conditions: MV-4-11 AML viability, CellTiter-Glo luminescence, 48 h; series mostly up to 46 µM. The gist of the method: (§1)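 First, 500 cells per well were seeded; next, drugs were pinned as 11-point doses; then plates sat 48 hr in the incubator; finally CellTiter-Glo was added and luminescence read, with AUC and Z-AUC computed.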
For orientation: In ATP-based viability assays light output follows the ATP content of the culture.

Assay [2] is described as follows: BET inhibitor-based combinations targeting novel dependencies in MECOM-rearranged (r) AML: UCSD-AML1 cell line (AID 2202235). Also: nearly all actives have a fitted effect of over 40% in size. As to conditions: UCSD-AML1 AML cells viability, CellTiter-Glo, 48 h; series mostly up to 46 µM. The gist of the method: as §1
Assay [3] is described as follows: BET inhibitor-based combinations targeting novel dependencies in MECOM-rearranged (r) AML: HNT-34 cell line (AID 2202234). Also: nearly all actives have a fitted effect of over 35% in size. The conditions noted are these: HNT-34 AML viability, CellTiter-Glo luminescence, 48 h; series mostly up to 46 µM. Summed up:
as §1

The nature of assay [4]: BET inhibitor-based combinations targeting novel dependencies in MECOM-rearranged (r) AML: AML-194 cell line (AID 2202237; also: nearly all actives have a fitted effect of over 40% in size). As to conditions: AML-194 (MECOM-r AML) viability, CellTiter-Glo, 48 h; series mostly up to 46 µM. The gist of the method:
(§2)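 Each compound was tested at eleven concentrations on cells seeded at 500/well. After two days' incubation, ATP-based luminescence reported viability; responses relative to DMSO and blank wells yielded AUC and cell-line-centred Z-AUC.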

The nature of assay [5]: BET inhibitor-based combinations targeting novel dependencies in MECOM-rearranged (r) AML: AML-191 cell line (AID 2202236; also: nearly all actives have a fitted effect of over 35% in size). The conditions noted are these: AML-191 viability, CellTiter-Glo luminescence, 48 h; series mostly up to 46 µM. The gist of the method:
as §2

Inconclusive results are not listed. Calls of active or inactive are those of the source. Calls follow the shape of the dose curve; as a rule, active = well fitted curve in the direction sought with a large enough effect; inconclusive = small, poorly fitted or top-dose-only effect, or another doubt; inactive = no such curve, though single readings can be large; an effect the other way counts as inactive or inconclusive. Non-standard residues stand in square brackets, D forms with d. Residues, ends and D or L forms follow the SMILES beside them. Dip = N[C@H](C(=O)O)C(c1ccccc1)c1ccccc1
Potency is read from the fitted curve at half-maximal effect.

On to `COc1cc(OCc2cccc(-c3ccccc3)c2C)cc(OC)c1CN1CCCC[C@H]1C(=O)O`, for which the Potency in assay [1] is 20900 nM (active). The Potency entry in assay [2] is “inactive”.
In the case of `CCN(CC)C(=O)Cc1csc(NS(=O)(=O)c2cccc(Cl)c2C)n1`, the Potency entry in assay [3], in assay [2] and in assay [4] was “inactive” in each case.
`CNC(=O)c1ccc(N2C(=S)N(c3ccc(C#N)c(C(F)(F)F)c3)C(=O)C2(C)C)cc1F`: the Potency entry in assay [2], in assay [5] and in assay [4] was “inactive” throughout.
`C[C@@H](O)[C@@H](C)Oc1nc(Nc2ccc(S(=N)(=O)C3CC3)cc2)ncc1C(F)(F)F` (stereo partly drawn): the Potency was 16600 nM (active) in assay [3], 20900 nM (active) in assay [2], 18600 nM (active) in assay [5] and 16600 nM (active) in assay [4].
On to `COc1ccc(CC2c3cc(OC)c(OC)cc3CC[N+]2(C)CCC(=O)OCCCCCOC(=O)CC[N+]2(C)CCc3cc(OC)c(OC)cc3C2Cc2ccc(OC)c(OC)c2)cc1OC` (stereo not drawn), for which the Potency result in assay [2] and in assay [4] was “inactive” each time.
For `CN[C@@H]1C[C@H]2O[C@@](C)([C@@H]1OC)n1c3ccccc3c3c4c(c5c6ccccc6n2c5c31)C(=O)N[C@H]4O`, the Potency in assay [3] is 428 nM (active); in assay [2], 135 nM (active); in assay [5], 605 nM (active); in assay [4], 382 nM (active).
Turning to `CN1C(=O)N(c2cc(Cl)cc(Cl)c2)C(=O)[C@]12CN(Cc1cc(C(=O)O)cs1)C[C@H]2c1ccc(C#N)cc1`, the Potency entry in assay [3], in assay [2] and in assay [4] was “inactive” each time.
Take `Cc1noc(-c2ccc(-c3ccc(C4(C(=O)O)CC4)cc3)cc2)c1NC(=O)O[C@H](C)c1ccccc1`: the Potency entry in assay [2] and in assay [4] was “inactive” throughout.
Consider `COc1ccc2c(c1)C(c1ccc(F)cc1)=C(CN1CCCC1)CO2`, for which the Potency result in assay [2], in assay [5] and in assay [4] was “inactive” in each case.
Consider `CNC(=O)[C@@H](NC(=O)[C@H](CC(C)C)[C@H](O)C(=O)NO)C(C)(C)C`, for which the Potency was 14800 nM (active) in assay [3] and 20900 nM (active) in assay [5]. For the same compound, the Potency result in assay [2] was “inactive”.
Regarding `CCCCCCCCCCCCCC(=O)N[C@H](CO)[C@H](O)c1ccc([N+](=O)[O-])cc1`, the Potency result in assay [2] and in assay [4] was “inactive” throughout.
In the case of `CC[C@H](C)[C@@H]([C@@H](CC(=O)N1CCC[C@H]1[C@H](OC)[C@@H](C)C(=O)N[C@@H](Cc1ccccc1)c1nccs1)OC)N(C)C(=O)[C@@H](NC(=O)[C@H](C(C)C)N(C)C)C(C)C`, the Potency result in assay [3], in assay [5] and in assay [4] was “inactive” each time.
With `CC(=O)N1CCN(c2ccc(NC(=O)Cc3cnc(-c4ccnc(F)c4)c(C)c3)nc2)CC1`, the Potency result in assay [3] and in assay [4] was “inactive” each time.
On to `Cc1c(O)cccc1C(=O)NC(CSc1ccccc1)C(O)CN1CC2CCCCC2CC1C(=O)NC(C)(C)C` (stereo not drawn), for which the Potency in assay [4] was 26300 nM (active).
For the compound `CCc1cnn2c(NCc3ccc[n+]([O-])c3)cc(N3CCCC[C@H]3CCO)nc12`, the Potency in assay [2] is 23.5 nM (active); in assay [5] it was 26.3 nM (active); in assay [4], 37.2 nM (active).
With `COC(=O)C1=C(C)NC(c2ncc(F)cc2F)=N[C@H]1c1ccc(F)cc1Cl`, the Potency in assay [3] was 16600 nM (active).
Take `NCCCC[C@H](NC(=O)[C@@H](NC(=O)[C@H](Cc1c[nH]c2ccccc12)NC(=O)[C@H](CCCCN)NC(=O)[C@H](CCCCN)NC(=O)[C@H](Cc1c[nH]c2ccccc12)NC(=O)[C@H](Cc1c[nH]c2ccccc12)NC(=O)[C@H](CCCCN)NC(=O)[C@@H](N)CCCCN)C(c1ccccc1)c1ccccc1)C(N)=O` (H-KKWWKKW[Dip]K-NH2): the Potency entry in assay [2] and in assay [4] was “inactive” throughout.
With `CC1=C(c2ccc(O)cc2)[C@H](c2ccc(OCCN3CCCCC3)cc2)Oc2cc(O)ccc21`, the Potency result in assay [4] is “inactive”.
As for `Cc1cc(Oc2ccc3nc(COc4ccc(CC5SC(=O)NC5=O)cc4)n(C)c3c2)cc(C)c1N` (stereo not drawn), the Potency entry in assay [3], in assay [2] and in assay [4] was “inactive” in each case.
With `CCS(=O)(=O)c1ccc2oc(-c3ccc4ccccc4c3)nc2c1`, the Potency entry in assay [3] and in assay [2] was “inactive” throughout.
In the case of `CO[C@H]1C[C@@H]2CC[C@@H](C)[C@@](O)(O2)C(=O)C(=O)N2CCCC[C@@H]2C(=O)O[C@H]([C@@H](C)C[C@@H]2CC[C@H](O)[C@H](OC)C2)CC(=O)[C@H](C)C=C(C)[C@@H](O)[C@@H](OC)C(=O)[C@H](C)C[C@H](C)C=CC=CC=C1C`, the Potency in assay [2] is 1.7 nM (active).
Regarding `CC/C(=C(/c1ccc(/C=C/C(=O)O)cc1)c1ccc2[nH]ncc2c1)c1ccc(F)cc1Cl`, the Potency result in assay [2], in assay [5] and in assay [4] was “inactive” each time.
Regarding `Cc1ccc(-c2ccc(C)cn2)nc1`, the Potency result in assay [2] is “inactive”.
In the case of `CN(C)CCNC(=O)COc1c2cccc1Cc1cccc(c1OCC(=O)NCCN(C)C)Cc1cccc(c1OCC(=O)NCCN(C)C)Cc1cccc(c1OCC(=O)NCCN(C)C)C2`, the Potency in assay [2] and in assay [5] was 428 nM (active) in each case.
On to `C[C@H](Nc1nc(N[C@H](C)C(F)(F)F)nc(-c2cccc(Cl)n2)n1)C(F)(F)F`, for which the Potency entry in assay [2], in assay [5] and in assay [4] was “inactive” throughout.
Consider `COc1ccc(C2=N[C@H](c3ccc(Cl)cc3)[C@H](c3ccc(Cl)cc3)N2C(=O)N2CCNC(=O)C2)c(OC(C)C)c1`, for which the Potency is 23500 nM (active) in assay [3] and 26300 nM (active) in assay [5]. Besides, the Potency entry in assay [2] is “inactive”.
`CC1(C)OCCn2c1nc1c(N3CCOCC3)nc(-c3cnc(N)nc3)nc12`: the Potency in assay [2] was 468 nM (active).
On to `C=CC(=O)N1CC(N2CCN(C(=O)CNc3cc(C4(C)CC4)c(Cl)cc3O)CC2)C1`, for which the Potency entry in assay [2], in assay [5] and in assay [4] was “inactive” in each case.
On to `COc1ccc2c(c1)[C@]1(C[C@H]1c1ccc3c(/C=C/c4ccc(CN5C[C@@H](C)O[C@@H](C)C5)cc4)n[nH]c3c1)C(=O)N2`, for which the Potency in assay [3] was 1320 nM (active); in assay [5], 417 nM (active); in assay [4], 132 nM (active).
For the compound `CCCCOc1ccc(CC(=O)NO)cc1`, the figures for the Potency in assay [3] and in assay [4] were 20900 nM (active) and 23500 nM (active), respectively.
As for `CC1=C(/C=C/C(C)=C/C=C/C(C)=C/C=C/C=C(C)/C=C/C=C(C)/C=C/C2=C(C)CCCC2(C)C)C(C)(C)CCC1`, the Potency entry in assay [2], in assay [5] and in assay [4] was “inactive” each time.
As for `CCN1C(=O)CNc2ncc(-c3ccc(-c4ncn[nH]4)nc3C)nc21`, the figures for the Potency in assay [3] and in assay [2] were 2090 nM (active) and 186 nM (active), respectively.
With `[2H]C([2H])([2H])C(O)([C@@H](C)/C=C/[C@@H](C)[C@H]1CC[C@H]2/C(=C/C=C3C[C@@H](O)C[C@H](O)C3)CCC[C@]12C)C([2H])([2H])[2H]`, the Potency in assay [5] was 14800 nM (active).
In the case of `CN(C)CCOc1ccc(/C(=C(/CCCl)c2ccccc2)c2ccccc2)cc1`, the Potency result in assay [2] is “inactive”.
Turning to `O=C(Nc1ccc(OC(F)(F)Cl)cc1)c1cnc(N2CC[C@@H](O)C2)c(-c2ccn[nH]2)c1`, the Potency was 10.5 nM (active) in assay [3] and 18600 nM (active) in assay [4]. Besides, in assay [2], the Potency result is “inactive”.
For `O=C(Nc1cnccc1Cl)N1CCN(Cc2ccc3c(c2)OC(F)(F)O3)CC1`, the Potency entry in assay [2] and in assay [4] was “inactive” throughout.
In the case of `CC(C)c1onc(-c2c(Cl)cccc2Cl)c1COc1ccc(/C=C/c2cccc(C(=O)O)c2)c(Cl)c1`, the Potency result in assay [2], in assay [5] and in assay [4] was “inactive” throughout.
With `Cc1nc(C)c(CN2CCN(C(c3ccc(F)cc3)c3ccc(F)cc3)CC2)nc1C`, the Potency in assay [4] was 20900 nM (active).
For the compound `CS(=O)(=O)c1ccc([C@@H](CC2CCCC2)C(=O)Nc2nccs2)cc1`, in assay [2], the Potency entry was “inactive”.
As to `O=C(CCNC(=O)c1ccc(OC(F)(F)F)cc1)N[C@@H]1CCCc2ccccc21`, the Potency entry in assay [2] and in assay [4] was “inactive” throughout.
Regarding `CCOc1cc(CC(=O)N[C@@H](CC(C)C)c2ccccc2N2CCCCC2)ccc1C(=O)O`, the Potency result in assay [3], in assay [2] and in assay [5] was “inactive” each time.

Source of the values: PubChem BioAssay (NCATS).
